Measurements as given in PubChem BioAssay (Tox21).
Records with an inconclusive call do not appear. Entries that show only a call come without a potency. Activity calls are given as the source filed them. Unless noted, calls come from the whole dose curve; as a rule, active = well fitted curve in the direction sought with a large enough effect in the repeat runs; inconclusive = weak or mixed curves; inactive = no such curve, though single readings can be large; an effect the other way counts as inactive or inconclusive.

Experiments:
[1] = qHTS assay to identify small molecule antagonists of the glucocorticoid receptor (GR) signaling pathway - cell viability counter screen (AID 720693); note: nearly all actives have a fitted effect of over 55% in size
[2] = qHTS assay for identifying genotoxic compounds that show differential cytotoxicity against isogenic chicken DT40 cell lines with known DNA damage response pathways - wild type cell line (AID 743012); note: nearly all actives have a fitted effect of over 60% in size; note: potency is the fitted concentration of half-maximal effect
Procedure, shortened: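 Wild-type DT40 cells (300/well) exposed to compounds for 40 hours at 37 C/5% CO2. Viability read by CellTiter-Glo luminescence after 30 min at room temperature.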

[3] = qHTS assay for identifying genotoxic compounds that show differential cytotoxicity against isogenic chicken DT40 cell lines with known DNA damage response pathways - Rev3 mutant cell line (AID 743014); note: nearly all actives have a fitted effect of over 55% in size; note: potency is the fitted concentration of half-maximal effect
[4] = qHTS assay for identifying genotoxic compounds that show differential cytotoxicity against isogenic chicken DT40 cell lines with known DNA damage response pathways - Rad54/Ku70 mutant cell line (AID 743015); note: nearly all actives have a fitted effect of over 60% in size; note: potency is the fitted concentration of half-maximal effect
[5] = qHTS assay to identify small molecule antagonists of the androgen receptor (AR) signaling pathway - cell viability counter screen (AID 743033; note: nearly all actives have a fitted effect of over 45% in size; note: potency is the fitted concentration of half-maximal effect)
[6] = molecular target: Androgen receptor (Homo sapiens) (UniProt P10275); experiment: qHTS assay to identify small molecule antagonists of the androgen receptor (AR) signaling pathway (AID 743035; active = well fitted inhibition curve with a large enough effect in the signal ratio in the repeat runs, not every such curve was filed as active; the % refers to the signal ratio)
Procedure, shortened: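 HEK293 cells stably carrying UAS-beta-lactamase reporter, 2,000/well, given compounds plus R1881 agonist and incubated 16 h at 37C. LiveBLAzer B/G FRET substrate then added for 2 h at room temperature before fluorescence reading.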

[7] = molecular target: Androgen receptor (Homo sapiens) (UniProt P10275); experiment: qHTS assay to identify small molecule agonists of the androgen receptor (AR) signaling pathway (AID 743036; active = well fitted activation curve with a large enough effect in the signal ratio in the repeat runs, with a control signal flat, not every such curve was filed as active; the % refers to the signal ratio)
Procedure, shortened: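 Fluorescence from a beta-lactamase FRET substrate served as read-out in AR-UAS-bla GripTite HEK293 cells. Cells were treated with DMSO-dissolved compounds for 16 h at 37C, then with LiveBLAzer B/G substrate for 2 h at room temperature.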

[8] = molecular target: Androgen receptor (Homo sapiens) (UniProt P10275); experiment: qHTS assay to identify small molecule agonists of the androgen receptor (AR) signaling pathway using the MDA cell line (AID 743040; note: nearly all actives have a fitted effect of over 20% in size)
Procedure, shortened: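 Luminescence from ONE-Glo, read after 30 min at room temperature, reflects MMTV-driven luciferase in MDA-kb2 cells (AR- and GR-responsive). Treatment lasted 16 h at 37C, 0% CO2.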

[9] = qHTS assay to identify small molecule antagonists of the androgen receptor (AR) signaling pathway using the MDA cell line - cell viability counter screen (AID 743041; note: nearly all actives have a fitted effect of over 45% in size)
Procedure, shortened: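 Viability counter screen run alongside the AR antagonist reporter: cells seeded 5 h before compound, R1881 added, 16 h incubation at 37C without CO2, fluorescent CellTiter-Fluor signal quantified.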

[10] = molecular target: Androgen receptor (Homo sapiens) (UniProt P10275); experiment: qHTS assay to identify small molecule antagonists of the androgen receptor (AR) signaling pathway using the MDA cell line (AID 743042; note: nearly all actives have a fitted effect of over 55% in size)
Procedure, shortened: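 MDA-kb2 cells (human breast carcinoma, stably carrying an MMTV-luciferase reporter responsive to AR and GR) were plated at 3,000 cells/well and preincubated 5 hr at 37C, then given compound plus R1881 agonist for 16 h. ONE-Glo luminescence was read.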

Sequence of Androgen receptor (Homo sapiens) (P10275 whole entry, looked up): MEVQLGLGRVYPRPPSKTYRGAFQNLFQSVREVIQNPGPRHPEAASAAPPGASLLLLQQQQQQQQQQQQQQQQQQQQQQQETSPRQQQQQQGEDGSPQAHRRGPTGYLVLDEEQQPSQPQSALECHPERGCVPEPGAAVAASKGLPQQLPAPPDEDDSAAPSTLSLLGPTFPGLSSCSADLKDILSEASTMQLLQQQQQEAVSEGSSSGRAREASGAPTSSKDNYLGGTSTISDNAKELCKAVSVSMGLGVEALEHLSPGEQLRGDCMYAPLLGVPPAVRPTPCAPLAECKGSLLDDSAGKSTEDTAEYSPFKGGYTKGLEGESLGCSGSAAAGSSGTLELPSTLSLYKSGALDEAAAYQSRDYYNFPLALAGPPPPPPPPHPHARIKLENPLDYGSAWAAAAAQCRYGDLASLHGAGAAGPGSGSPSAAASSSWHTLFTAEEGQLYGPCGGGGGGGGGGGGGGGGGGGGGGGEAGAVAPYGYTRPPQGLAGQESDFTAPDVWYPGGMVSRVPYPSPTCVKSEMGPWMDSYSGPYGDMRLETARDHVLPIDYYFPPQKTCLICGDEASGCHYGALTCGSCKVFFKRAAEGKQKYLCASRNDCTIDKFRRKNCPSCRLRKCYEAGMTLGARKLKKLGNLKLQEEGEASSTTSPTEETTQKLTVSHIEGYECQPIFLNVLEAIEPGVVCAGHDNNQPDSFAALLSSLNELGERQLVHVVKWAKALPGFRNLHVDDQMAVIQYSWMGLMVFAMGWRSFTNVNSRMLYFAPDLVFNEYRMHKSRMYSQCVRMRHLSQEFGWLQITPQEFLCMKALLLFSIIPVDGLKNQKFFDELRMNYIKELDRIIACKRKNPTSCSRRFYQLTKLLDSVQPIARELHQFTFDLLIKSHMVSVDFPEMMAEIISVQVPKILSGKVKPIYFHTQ

| Structure (SMILES) | Potency [1] | Potency [2] | Potency [3] | Potency [4] | Potency [5] | Potency [6] | outcome [7] | Potency [8] | Potency [9] | outcome [10] |
| --- | --- | --- | --- | --- | --- | --- | --- | --- | --- | --- |
| CC(C)CC#N | inactive | inactive | inactive | inactive | inactive | inactive | inactive | inactive | inactive | inactive |
| CCCCOP(=O)(O)OCCCC | inactive | inactive | inactive | inactive | inactive | inactive | inactive | inactive | inactive | inactive |
| CCCCOC(=O)c1ccccc1C(=O)O | inactive | inactive | inactive | inactive | inactive | inactive | – | inactive | inactive | inactive |
| CC(Cl)(Cl)[N+](=O)[O-] | inactive | inactive | inactive | inactive | inactive | inactive | inactive | inactive | inactive | inactive |
| N#CC(CCc1ccc(Cl)cc1)(Cn1cncn1)c1ccccc1 (centres undefined) | inactive | 13.7 µM (active) | 13.7 µM (active) | 13.7 µM (active) | 49 µM (active) | – | inactive | inactive | – | – |
| Cc1ccccc1CO[C@@H]1C[C@@]2(C(C)C)CC[C@]1(C)O2 | inactive | 43.3 µM (active) | 48.6 µM (active) | 54.5 µM (active) | inactive | inactive | inactive | inactive | inactive | – |
| CCCCc1ccc(O)cc1 | inactive | inactive | inactive | inactive | inactive | – | – | – | – | – |
| N#CC(Cl)(Cl)Cl | inactive | inactive | inactive | inactive | inactive | inactive | inactive | inactive | inactive | inactive |
| CCCCCCI | inactive | inactive | inactive | inactive | inactive | inactive | inactive | inactive | inactive | inactive |
| CCOP(=O)(N=C1SCCS1)OCC | inactive | inactive | inactive | inactive | inactive | – | – | – | inactive | – |
| O=C(Cc1ccccc1)OCc1ccccc1 | inactive | inactive | inactive | inactive | inactive | – | – | – | inactive | – |
| C[C@]12CC[C@H]3[C@@H](CC=C4C[C@@H](O)CC[C@@]43C)[C@@H]1CC[C@@H]2O | inactive | inactive | inactive | 29.8 µM (active) | inactive | – | – | – | inactive | – |
| C=C(C)[C@@H]1CC=C(C=O)CC1 | inactive | 54.5 µM (active) | 61.1 µM (active) | 54.5 µM (active) | inactive | – | – | – | inactive | – |
| C=C(C)CN(CC)c1c([N+](=O)[O-])cc(C(F)(F)F)cc1[N+](=O)[O-] | inactive | inactive | inactive | inactive | inactive | – | – | – | inactive | – |
| C=CC1CC=CCC1 (centres undefined) | inactive | inactive | inactive | inactive | inactive | – | – | – | inactive | – |
| CCOP(=S)(OCC)SCSP(=S)(OCC)OCC | inactive | 54.5 µM (active) | 61.1 µM (active) | 61.1 µM (active) | inactive | – | – | – | inactive | – |
| Nc1cc2c3c(c1)C(c1ccccc1)=N[C@@H](NC(=O)c1cccnc1)C(=O)N3CC2 | inactive | inactive | inactive | inactive | inactive | – | – | – | inactive | – |
| CNC(=O)O/N=C(\C)SC | inactive | inactive | inactive | inactive | inactive | – | – | – | inactive | – |
| CCN(CC)c1nc(C)cc(OP(=S)(OC)OC)n1 | inactive | 48.6 µM (active) | 48.6 µM (active) | 48.6 µM (active) | inactive | – | – | – | inactive | – |
| CCCCCCBr | inactive | inactive | inactive | inactive | inactive | – | – | – | inactive | – |
| Cc1cccc(C#N)c1 | inactive | inactive | inactive | inactive | inactive | – | – | – | inactive | – |
| Oc1c(Cl)cccc1Cl | inactive | inactive | inactive | inactive | inactive | – | – | – | inactive | – |
| ClC(Cl)C(Cl)Cl | inactive | inactive | inactive | inactive | inactive | – | – | – | inactive | – |
| CCCCOC(=O)[C@@H](C)Oc1ccc(Oc2ccc(C#N)cc2F)cc1 | inactive | 34.2 µM (active) | 30.5 µM (active) | 43 µM (active) | inactive | – | – | – | inactive | – |
| Cc1coc2c1CCC(C)C2 (centres undefined) | inactive | inactive | inactive | inactive | inactive | – | – | – | inactive | – |
| C[N+](=O)[O-] | inactive | inactive | inactive | inactive | inactive | – | – | – | inactive | – |
| COC(=O)COc1ccc(Cl)cc1Cl | inactive | inactive | inactive | inactive | inactive | – | – | – | inactive | – |
| CC(C)[N+](=O)[O-] | inactive | inactive | inactive | inactive | inactive | – | – | – | inactive | – |
